Measurements from PMC4336329 (PLoS ONE, 2015).
Among all 310,000 compounds or so, about 2,200 (0.71%) showed an effect of 50% or more. The effect is printed as a negative number. The entries come from a sample that favours strong results as a whole.

The compounds below were run against human ether-à-go-go-related gene (hERG) potassium channel (human, UniProt Q12809) (assay: primary screen, population patch clamp on CHO cells stably expressing hERG; higher = less effect of the substance).
human ether-à-go-go-related gene (hERG) potassium channel, sequence (Q12809 whole entry, looked up): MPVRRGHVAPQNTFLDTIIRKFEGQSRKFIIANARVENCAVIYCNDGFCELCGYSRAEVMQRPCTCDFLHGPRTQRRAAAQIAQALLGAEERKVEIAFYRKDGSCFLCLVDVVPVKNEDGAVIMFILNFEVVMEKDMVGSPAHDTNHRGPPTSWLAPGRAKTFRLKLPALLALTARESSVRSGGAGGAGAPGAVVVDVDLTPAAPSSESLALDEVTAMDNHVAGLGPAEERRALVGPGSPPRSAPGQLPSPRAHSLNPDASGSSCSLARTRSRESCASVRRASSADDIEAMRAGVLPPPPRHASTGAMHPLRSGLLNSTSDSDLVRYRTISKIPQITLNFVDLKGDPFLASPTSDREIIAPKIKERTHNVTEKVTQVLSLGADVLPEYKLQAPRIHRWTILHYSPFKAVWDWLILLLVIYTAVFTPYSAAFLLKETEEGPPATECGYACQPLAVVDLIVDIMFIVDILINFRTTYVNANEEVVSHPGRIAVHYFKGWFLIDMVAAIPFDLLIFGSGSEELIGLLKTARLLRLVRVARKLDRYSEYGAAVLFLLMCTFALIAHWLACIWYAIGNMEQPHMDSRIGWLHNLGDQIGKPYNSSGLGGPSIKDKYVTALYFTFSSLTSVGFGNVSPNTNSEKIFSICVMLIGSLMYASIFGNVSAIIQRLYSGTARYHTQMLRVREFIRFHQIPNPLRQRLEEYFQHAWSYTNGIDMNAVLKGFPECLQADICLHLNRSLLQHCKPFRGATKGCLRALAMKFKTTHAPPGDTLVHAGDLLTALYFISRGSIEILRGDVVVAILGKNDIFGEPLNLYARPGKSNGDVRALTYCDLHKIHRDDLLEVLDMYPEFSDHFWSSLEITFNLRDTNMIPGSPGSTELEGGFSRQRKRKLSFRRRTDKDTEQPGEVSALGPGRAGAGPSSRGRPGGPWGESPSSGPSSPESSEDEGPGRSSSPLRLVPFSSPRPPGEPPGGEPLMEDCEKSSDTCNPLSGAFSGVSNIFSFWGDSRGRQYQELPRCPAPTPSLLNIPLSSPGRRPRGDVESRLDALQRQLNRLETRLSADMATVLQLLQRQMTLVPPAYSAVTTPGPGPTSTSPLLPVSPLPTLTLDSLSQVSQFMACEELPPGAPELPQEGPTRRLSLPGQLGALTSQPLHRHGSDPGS

| SMILES | hERG current change (%, negative = inhibition) at 1uM |
| --- | --- |
| CCOc1cc(S(=O)(=O)NC2CC(C)(C)NC(C)(C)C2)ccc1Cl | 11.2% |
| CN(CC(=O)Nc1cccc(S(=O)(=O)NC2=NCCCCC2)c1)Cc1ccc(C(C)(C)C)cc1.O=C(O)C(=O)O | 12.9% |
| COC(C(=O)Nc1ccc(S(=O)(=O)Nc2ccc(C)c(C)c2)cc1)c1ccccc1 (stereo not shown) | 1.3% |
| CC(C)(C)CC(=O)OCC(=O)Nc1cc(C(C)(C)C)nn1-c1ccccc1 | -12.9% |
| N#Cc1ccc(CN2CCN(C(=O)CC(NC(=O)c3ccccc3)c3ccccc3)CC2)cc1 (stereo not shown) | -84.7% |
| COCCn1c(SCC(=O)N2CCC(C)CC2)nc2ccccc2c1=O | -57.9% |
| CC(NC(=O)c1cccc(S(=O)(=O)N(C)C)c1)c1nc2ccccc2[nH]1 (stereo not shown) | 9.08% |
| COCCCNC(=S)N1CCN(c2ccc([N+](=O)[O-])cc2)CC1 | -64.8% |
| CC1CN(S(=O)(=O)c2cccc(C(=O)Nc3ccc4c(c3)CCC4)c2)CC(C)O1 (stereo not shown) | 1.39% |
| CCN(CC)S(=O)(=O)c1ccc(-n2cnc3cc(C)c(C)cc32)nc1 | 14.1% |
| Cc1ccc(N(CC(O)CN2CCCCC2)S(=O)(=O)c2ccc(C)cc2)cc1 (stereo not shown) | 12.8% |
| CCOc1ccc(S(=O)(=O)N(CC(=O)NCc2cccnc2)c2ccc(F)cc2)cc1 | -67.2% |
| COCCCNC(=O)c1cccn2c(=O)c3cc4ccccc4cc3nc12 | -8.65% |
| CC(NC(=O)c1ccccc1F)C(=O)O (stereo not shown) | 16.8% |
| CC(CN1C(C)CCCC1C)OC(=O)c1ccccc1Br.Cl (stereo not shown) | 4.15% |
| COc1ccc(NC(=O)Cn2nnc(-c3ccccc3F)n2)cc1 | 8.09% |
| c1cnc2ccc(C(c3nnnn3C3CCCCC3)N3CCCCC3)cc2c1 (stereo not shown) | 1.89% |
| COC(=O)c1cc(Cl)cc(Cl)c1OS(=O)(=O)N(C)C | 1.43% |
| Cc1ccc(OCC(=O)Nc2ccc3c(c2)nc(CCN2CCN(C)CC2)n3C)cc1 | -5.14% |
| CN(C)CCN=Cc1c(O)n(Cc2ccccc2)c(=O)c2ccccc12 | -6.8% |
| CCOc1ccc(-c2cc(C)[n+](CCO)c(-c3ccc(OCC)cc3)c2)cc1.[O-][Cl+3]([O-])([O-])[O-] | 1.92% |
| COCCNc1c2c(nc3c(-c4ccccc4)c(C)nn13)CCCC2 | 5.77% |

| SMILES | hERG current change (%, negative = inhibition) at 1uM |
| --- | --- |
| CCCc1cc(C(=O)Nc2cc(Br)ccc2O)no1 | 18.4% |
| O=C(Nc1ccc(F)cc1)C1CCN(C(=O)c2ccc([N+](=O)[O-])cc2)CC1 | 11.5% |
| Cc1cc(O)c(C(C)C)cc1NC(=O)Cn1nc(C)c2ccccc2c1=O | -6.85% |
| Cc1cc(F)ccc1S(=O)(=O)Nc1ccc(O)c(Sc2ncn[nH]2)c1 | 20.6% |
| CC(C)n1c(O)c(N=Nc2ccc(Cl)nn2)c2ccccc21 | 10.7% |
| COc1ccc(Nc2nc(N3CCCC3)nc3ccccc23)c(OC)c1 | -7.36% |
| CCCCCn1c(CN2CCN(C)CC2)nc2c1c(=O)n(C)c(=O)n2C | -5.24% |
| CC(C)OCCCn1c(=NC(=O)c2ccncc2)c(C#N)cc2c(=O)n3ccccc3nc21 | -63.4% |
| CN1C(=O)N(c2nnc(C(C)(C)C)s2)C(=O)C1c1ccccc1 (stereo not shown) | 14.2% |
| CN1C(=O)CC(N2CCN(c3ccc(Cl)c(Cl)c3)CC2)C1=O (stereo not shown) | 1.54% |
| N=c1c(C(=O)NCCN2CCOCC2)cc2c(=O)n3ccccc3nc2n1CCCN1CCOCC1 | 13.2% |
| O=C(Nc1ccc2oc(-c3ccc4ccccc4c3)nc2c1)c1ccc2c(c1)OCCO2 | 16.3% |
| Cc1ccc(CN2C3CCCC2CC(NC(=S)NCc2ccccc2)C3)cc1 (stereo not shown) | -54.4% |
| Cc1cc(C)nc(NC(=S)Nc2cccc(F)c2)c1 | 6.3% |
| CN(C(=O)COC(=O)/C=C/c1ccc2ccccc2n1)C1CCS(=O)(=O)C1 (stereo not shown) | 12.9% |
| CN1CCN(c2ccc(S(=O)(=O)N3CCCCC3)cc2NC(=O)Cc2ccc(Cl)cc2)CC1 | -50.6% |
| O=C(NCC1CCCO1)C(c1ccco1)N(Cc1ccc(F)cc1)C(=O)CN1C(=O)c2ccccc2S1(=O)=O (stereo not shown) | 8.75% |
| COc1cc(C2NC(=O)C(C#N)=C(Nc3cccc(C)c3)S2)ccc1O (stereo not shown) | 18.5% |
| Cc1ccc(OCC(=O)N2CCN(C(=O)c3ccc([N+](=O)[O-])cc3)CC2)cc1 | -19.5% |
| O=C(Oc1ccccc1O)c1cccc2ccccc12 | 6.76% |
| CCOC(=O)C(C)Sc1nc2c(c(=O)[nH]c(=O)n2C)n1Cc1ccc(Cl)cc1 (stereo not shown) | -78.7% |
| COc1ccc(Cn2c(C)nc3ccc([N+](=O)[O-])cc3c2=O)cc1 | 5.96% |

| SMILES | hERG current change (%, negative = inhibition) at 1uM |
| --- | --- |
| Cc1cc(Br)ccc1OCCCCN1CCCCC1.O=C(O)C(=O)O | -66.6% |
| CS(=O)(=O)Nc1ccc(C(=O)N2CCN(c3ccccc3)CC2)cc1 | -31.4% |
| CC(CC(=O)O)CC(=O)NNC(=O)c1cccc(Br)c1 (stereo not shown) | 8.72% |
| NC(=O)COC(=O)c1ccc2c(c1)C(=O)N(Cc1ccco1)C2=O | 9.91% |
| CCN1CCN(c2ccc(S(=O)(=O)N3CCCCC3)cc2NC(=O)/C=C/c2ccc(OC(F)F)cc2)CC1 | -1.19% |
| CC(C)CNS(=O)(=O)c1ccc(CCC(=O)N2CCN(c3ccc(F)cc3)CC2)cc1 | -9.44% |
| CC(NC(=O)C(=O)NCCN1CCN(C(=O)c2ccccc2Br)CC1)c1ccccc1 (stereo not shown) | 9.08% |
| COc1ccc(CCNC(=O)C2CCCN(Cc3nc(-c4cccc(Cl)c4)oc3C)C2)cc1OC (stereo not shown) | -76.7% |
| Cc1ccc(F)cc1NC(=O)CN1CCN(Cc2ccccc2)CC1 | -16.8% |
| O=C(c1ccco1)N1CCN(Cc2ccc(Cl)cc2)CC1 | 7.26% |
| CCN1CCN(C(=O)c2cc3cc([N+](=O)[O-])ccc3oc2=O)CC1 | -1.11% |
| O=C(NCCCn1ccnc1)/C(=C\c1ccccc1Cl)NC(=O)c1ccccc1 | 6.1% |
| O=C(NCC1COc2ccccc2O1)c1ccc(NC(=O)c2ccco2)cc1 (stereo not shown) | -1.42% |
| Cc1ccc(C(=O)NCCN2C3=NC[C@H](C(C)C)N3C[C@H]2Cc2ccc(O)cc2)cc1Br | 0.0506% |
| Cc1ccc(C(=O)NC(=S)N(C)C2CCCCC2)cc1 | 6.79% |
| COc1ccc2c(c1)N1CCN=C1N2C.Cl | 5.26% |
| CC(=O)OC1C(N2CCCCC2)c2c(ccc(/C=C/C(=O)N3CCCCC3)c2O)OC1(C)C (stereo not shown) | 8.42% |
| COc1ccc(CN2CCC(n3nccc3NC(=O)C3CC3)CC2)cc1O | -18.7% |
| COc1ccc(-n2c(-c3ccc(Cl)cc3)c[n+]3c2CCc2ccccc2-3)cc1.[Br-] | -70.3% |
| N#Cc1ccc(OCC(=O)N2CCN(S(=O)(=O)c3cccs3)CC2)cc1 | -54.7% |
| CC(C)CN(CC(C)C)CC(O)COc1ccc([N+](=O)[O-])cc1.Cl (stereo not shown) | -52.1% |
| COC(=O)C(C)Sc1nc2c(c(=O)[nH]c(=O)n2C)n1CCC(C)C (stereo not shown) | 4.51% |

| SMILES | hERG current change (%, negative = inhibition) at 1uM |
| --- | --- |
| Cc1ccc(OCC(=O)N2CCC3(CC2)CC(=O)c2ccccc2O3)cc1 | -49% |
| CCCCOc1ccc(C(O)(CCC)CCN2CCOCC2)cc1 (stereo not shown) | -11% |
| CC1=NN(C(C#N)c2ccccc2C)C(c2ccccc2)C1 (stereo not shown) | 9.72% |
| CCOc1ccc(N(C(=O)c2cnccn2)C(C(=O)NC2CCCCC2)c2ccc(O)cc2)cc1 (stereo not shown) | 12.4% |
| Cc1ccc(CNS(=O)(=O)/C=C/c2ccc3c(c2)OCO3)cc1 | -0.964% |
| O=C(NCc1ccco1)c1scc2c1OCCO2 | 6.64% |
| COc1ccc(Cl)cc1C(=O)NC(=S)Nc1ccccc1N1CCOCC1 | 9.75% |
| CCOC(=O)C1(Cc2ccccc2)CCN(Cc2cn[nH]c2-c2ccccc2)CC1 | 1.58% |
| O=C(O)C(=O)O.OCC1CCCCN1CC(O)COC(c1ccc(F)cc1)c1ccc(F)cc1 (stereo not shown) | -60.9% |
| C=CCOc1ccccc1CN1CCSCC1 | -1.02% |
| O=C(NC1CCN(Cc2ccccc2Cl)CC1)c1ccccc1 | 10% |
| O=C(NC1CC1)c1ccc2snnc2c1 | 6.14% |
| CCOC(=O)c1cnc2ccc(OCC)cc2c1NCc1ccccc1 | -12.8% |
| COc1ccccc1NC(=O)C(C)N1CCN(C/C=C/c2ccccc2)CC1 (stereo not shown) | -75.2% |
| Cc1cc(=O)[nH]c(SC(C)C(=O)Nc2cccc3ccccc23)n1 (stereo not shown) | 6.33% |
| CCOc1ccccc1NC(=O)CSc1nnc(Cc2cccn2C)n1-c1ccc(F)cc1 | -8.2% |
| CCOC(=O)C1(Cc2ccc(Cl)cc2)CCN(C(=O)c2cscn2)CC1 | -12.4% |
| CN(C)c1cccc(/C=C(\C#N)c2ccccc2)c1 | 14.2% |
| Cc1ccc(Cn2c(=N)c(C(=O)NCC3CCCO3)cc3c(=O)n4cccc(C)c4nc32)cc1 (stereo not shown) | -85.9% |
| CCCn1c(=N)n(CCOc2ccc(OC)cc2)c2ccccc21 | -22% |
| CC(CNC(=O)c1ccc(C#N)cc1)NC(=O)c1ccc(C#N)cc1 (stereo not shown) | -81.9% |
| C=CCn1c(SCC(=O)N2CCN(C(=O)c3ccco3)CC2)nc2sc(CC)cc2c1=O | -85.6% |
